Mtb betalactam: beta-lactam sensitization of Mtb H37Rv | M. tuberculosis H37Rv growth with meropenem, percent inhibition | 0.27% of 330,000 active | inhibition, % at 25 µM;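 further: growth measured after seven days incubation then overnight dye step; 0% = bacteria only wells and 100% = bacteria with antibiotic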
CCHFV vOTU inh: blocks the CCHF virus ovarian tumor domain protease; inhibition, % at 11.5 µM; CCHFV vOTU protease, Pep-AMC fluorescence; 0.55% of 370,000 active; in the data active means inhibition above about 30%; further: 0% = vehicle wells with enzyme and 100% = no enzyme wells
Rv3671c inh: inhibitors of M. tuberculosis serine protease Rv3671c. inhibition, % at 5.96 µM. 0.048% of 320,000 active. P9WHR9. AID 2606; in the data active means inhibition above about 38%;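 further: extracellular domain of Rv3671c used as enzyme; 0% = enzyme with DMSO and 100% = no enzyme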
RecA splice inh: Mtb RecA intein splicing inhibition | AID 2221 | 0.75% of 290,000 active | inhibition, % (test concentration not listed) | cell-free RecA intein splicing, fluorescence | P9WHJ3; in the data active means inhibition above about 30%;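 further: 0% = vehicle wells and 100% = reference inhibitor control wells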
Target sequence (P9WHJ3 whole entry, looked up, canonical isoform): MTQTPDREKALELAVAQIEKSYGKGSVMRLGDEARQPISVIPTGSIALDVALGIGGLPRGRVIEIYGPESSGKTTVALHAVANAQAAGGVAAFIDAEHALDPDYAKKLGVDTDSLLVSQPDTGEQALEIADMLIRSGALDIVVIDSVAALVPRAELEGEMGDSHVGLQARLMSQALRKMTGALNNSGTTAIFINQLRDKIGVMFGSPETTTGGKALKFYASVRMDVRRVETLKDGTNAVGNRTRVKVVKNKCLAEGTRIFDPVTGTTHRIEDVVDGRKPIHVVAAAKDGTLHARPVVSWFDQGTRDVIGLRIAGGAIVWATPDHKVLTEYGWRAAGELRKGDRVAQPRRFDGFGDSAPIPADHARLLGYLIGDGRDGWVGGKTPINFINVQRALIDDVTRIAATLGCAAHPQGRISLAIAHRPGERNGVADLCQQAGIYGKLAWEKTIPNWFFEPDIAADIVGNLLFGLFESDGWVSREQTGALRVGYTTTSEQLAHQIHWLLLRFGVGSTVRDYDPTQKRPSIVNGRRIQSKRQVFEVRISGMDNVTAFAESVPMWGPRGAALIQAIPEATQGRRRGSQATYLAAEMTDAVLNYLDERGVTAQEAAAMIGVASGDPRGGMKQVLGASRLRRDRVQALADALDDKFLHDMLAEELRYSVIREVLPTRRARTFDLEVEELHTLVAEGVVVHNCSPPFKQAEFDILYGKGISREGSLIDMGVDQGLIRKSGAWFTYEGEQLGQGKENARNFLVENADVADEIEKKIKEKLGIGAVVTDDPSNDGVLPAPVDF
UGM FP inh: blocks M. tuberculosis UGM enzyme. P9WIQ1. purified UGM, fluorescence polarization probe displacement. inhibition, % at 10 µM. 0.06% of 320,000 active. AID 504406; in the data active means inhibition above about 10%, passing the limit was not always enough
GFP chromo cs: counter-screen: blocks GFP chromophore formation; cell-free GFP chromophore formation, fluorescence; 83% of 2,100 active; EC50, µM; AID 434968; shares compounds with RecA splice inh
* hit, by the source's call; ? = inconclusive; nt = no result shown. Hits are enriched below; roughly 1.2% of the tested compounds scored in any of these assays. Unless noted, how the calls were made is not given here.

SMILES | Mtb betalactam | CCHFV vOTU inh | Rv3671c inh | RecA splice inh | UGM FP inh | GFP chromo cs
Cc1cc(C(=O)CCl)c(C)n1CCc1ccc(F)cc1 | 98.8 | 8.5 | -0.1 | 27.0 | -3.8 | nt
Cc1ccc(N2C(=O)C(Cl)=C(N3CCN(C)CC3)C2=O)c(C)c1 | 95.5 | -3.9 | -6.9 | 81.4* | 1.3 | 6.44*
C/C(CC(=O)Nc1ccccn1)=N\NC(=O)c1ccncc1 | 99.0 | nt | 9.3 | 84.7* | 0.9 | 6.79*
CCC1(CC)NC(=O)N(CC(=O)OC(C)C(=O)Nc2ccc(Cl)cn2)C1=O (stereo unspecified) | -1.8 | 10.8 | 2.6 | -1.1 | 0.5 | nt
O=C(c1cccs1)[C@@H]1[C@@H]2C(=O)N(Cc3ccc4c(c3)OCO4)C(=O)[C@@H]2C2c3ccccc3C=CN21 (stereo partly specified) | 3.5 | nt | -22.2 | 37.8* | 2.5 | 4.24*
COC(=O)c1c(NC(=O)/C=C/C(=O)O)sc(Cc2ccccc2)c1C | -1.0 | nt | 1.1 | 51.1* | -1.0 | 24.3*
O=C(CCc1ccccc1)N[C@H]1[C@@H](OC(=O)c2cccnc2)CCC[C@@]12C(=O)N(Cc1ccccc1)c1ccccc12 | nt | 3.5 | nt | nt | nt | nt
Cc1cc(C)cc(OC(=O)CS(=O)c2ccc(C(F)(F)F)cc2[N+](=O)[O-])c1 (stereo unspecified) | 77.1 | 8.8 | -3.3 | 43.0* | -0.2 | 6.33*
COc1ccc(Nc2ccc(OC)cc2)cc1 | 8.7 | -2.8 | -4.8 | 50.5* | 0.3 | >38
Cc1ccc(S(=O)(=O)N[C@@H](Cc2ccccc2)C(=O)CCl)cc1 | -0.3 | -2.4 | 10.4 | 92.6* | -0.4 | 1.86*
CCN(CC)CCOc1ccc(Br)cc1 | -3.1 | -16.4 | -1.4 | -1.6 | 0.6 | nt
Cc1ccc(/C=N/Nc2ccc(C(=O)O)cc2)o1 | 4.5 | 11.0 | -2.3 | -4.2 | -0.3 | nt
O=C(Oc1ccccc1C(=O)Nc1ccccc1)c1ccccc1Br | 7.3 | 2.6 | 20.4 | 54.2* | -1.1 | 35.9*
C[C@@H]1CN(c2ccc(N3CCN(C(=O)OC(C)(C)C)C[C@H]3C)cc2C#N)C[C@H](C)O1 | nt | 17.2 | nt | nt | nt | nt
COc1cccc(C(=O)O/N=C(\N)c2ccc([N+](=O)[O-])cc2)c1OC | 4.8 | -5.4 | 5.2 | 51.6* | -0.4 | >38
Cc1ccccc1-n1ncc2c([N+](=O)[O-])cc([N+](=O)[O-])cc21 | 98.6 | -7.6 | 5.1 | 85.2* | 0.2 | 5.79*
CCOC(=O)c1c(C)oc2c1c1c(c3ccccc32)OCN(CCCC(=O)O)C1 | 94.4 | 1.2 | 2.9 | 89.7* | 0.5 | 19.9*
CCOC(=O)CC[C@@H]1CC[C@]2(CCCN(C(=O)C3CCCC3)C2)O1 | nt | -1.9 | nt | nt | nt | nt
CCOC(=O)[C@@]12CCCC=C1N(CCc1ccc(Cl)cc1)C(=O)[C@H]2CC(=O)NCc1ccccc1 | nt | 12.2 | nt | nt | nt | nt
CCCCCCCCN1C(=O)[C@@H](CC(=O)NCCCC)C[C@@]2(C(=O)OC)C1=C[C@H](COCc1ccccc1)O[C@@H]2C | nt | 28.9 | nt | nt | nt | nt
O=c1cc(-c2ccc(Br)cc2)[nH][nH]1 | 4.1 | -0.8 | -84.0 | 97.2* | -1.3 | 3.72*
Cc1cc(NS(=O)(=O)c2ccc(NC(=O)Cc3ccc(Cl)c(F)c3)cc2)no1 | nt | 0.6 | nt | nt | nt | nt
C=CCOc1ccccc1CN(C(=O)CCl)c1ccc2c(c1)OCO2 | 95.7 | -8.1 | -1.7 | 80.6* | 0.1 | 8.27*
CCc1ccc(N2C(=O)C(Cl)=C(N3CCCCCC3)C2=O)cc1 | 3.2 | 9.3 | nt | -4.2 | -3.8 | nt
Cn1cccc1C(=O)NC(=O)COC(=O)c1ccc(S(C)(=O)=O)c([N+](=O)[O-])c1 | 5.5 | nt | -21.5 | nt | -2.0 | nt
SMILES | Mtb betalactam | CCHFV vOTU inh | Rv3671c inh | RecA splice inh | UGM FP inh | GFP chromo cs
O=C1c2[nH]nc(-c3ccccc3)c2C(c2cccc(C(F)(F)F)c2)N1c1ccccc1 (stereo unspecified) | nt | 14.9 | nt | nt | nt | nt
COc1ccc(N/N=C(\C#N)C(=N)SCc2ccccc2)cc1 | nt | 20.7 | nt | 55.2* | nt | 24.1*
N#CC(C#N)=NNc1ccc(S(=O)(=O)N2CCCCC2)cc1 | -2.8 | 9.3 | -9.8 | 58.3* | 1.3 | 18.5*
COC(=O)C1CN(Cc2cn(CCC3OCCO3)nn2)CCS(=O)(=O)N1Cc1ccc(Cl)cc1 (stereo unspecified) | nt | -7.1 | nt | nt | nt | nt
COc1cc(OC)cc(C(=O)N/N=C(\C)CC(=O)Nc2ccccn2)c1 | -2.0 | -2.5 | 8.2 | 56.0* | -0.8 | 23.9*
COC(=O)[C@H](C(C)C)N1Cc2nnn(Cc3ccc(C)cc3)c2-c2ccccc2S1(=O)=O | nt | 7.3 | nt | nt | nt | nt
O=C(O)c1ccc(N=N/C(=N\Nc2ccc(C(=O)O)cc2)c2ccccc2)cc1 | 10.0 | 23.2 | 14.2 | 1.5 | 4.5 | nt
C#CCN1CC(N(C)CCOC(=O)c2occ3ccccc23)CS1(=O)=O (stereo unspecified) | nt | 15.2 | nt | nt | nt | nt
CC(C)(C)c1[nH]nc2c1C(c1ccncc1)C(C#N)=C(N)O2 (stereo unspecified) | -16.9 | 1.1 | 2.7 | 1.2 | -1.8 | nt
O=C(Nc1ncc([N+](=O)[O-])s1)c1ccco1 | ? | 2.6 | -2.9 | 30.9* | 0.1 | 21.1*
O=C(O)c1ccc(N2C(=O)/C(=C/c3ccc(-c4ccc([N+](=O)[O-])cc4)o3)C=C2c2ccccc2)cc1 | 97.9 | nt | -19.0 | 32.2* | 1.2 | >38
COC(=O)[C@@]1(Cc2ccccc2)[C@@H]2C(=CC(=O)[C@H]2CC(=O)C(=O)N(C)C)CN1C(=O)c1ccccc1 | -7.1 | nt | 3.4 | 69.5* | 1.8 | 15.6*
CCn1c(-c2ccccc2)c(C(=O)CCl)c2ccccc21 | 99.1 | -6.2 | 3.7 | 40.3* | 2.5 | 1.6*
CN1CCc2nc(SCc3ccc(Cl)cc3)c(C#N)c(-c3cccs3)c2C1 | nt | 13.8 | 1.8 | 60.2* | 0.0 | 8.66*
CC1(C(=O)NCc2cccc3ccccc23)CCN1Cc1ccc2ccccc2c1 (stereo unspecified) | nt | 4.2 | nt | nt | nt | nt
COc1cc(NCCCCCCCN)c2ncccc2c1 | 11.1 | nt | -28.2 | 72.1* | 0.4 | 5.23*
CC(=O)Oc1ccc(-c2csc(Nc3cccc(C)n3)n2)cc1 | 36.6 | 0.8 | 11.6 | 0.5 | -2.4 | nt
c1ccc(-c2cc(-c3nnc4sc(Cc5cccs5)nn34)[nH]n2)cc1 | nt | 0.8 | nt | nt | nt | nt
Cc1ccc(-n2c(SCC(=O)NN=Cc3c[nH]c4ccccc34)nnc2-c2ccccc2)cc1 | nt | 14.7 | nt | nt | nt | nt
CCOC(=O)[C@@]12CN(C(=O)OC(C)(C)C)CC=C1N(Cc1ccc(OC)cc1)C(=O)[C@H]2CC(=O)NCC12CC3CC(CC(C3)C1)C2 | nt | 22.7 | nt | nt | nt | nt
O=c1ccc(Br)c[nH]1 | -6.1 | 1.3 | 6.4 | 0.7 | 2.8 | nt
Cc1ccc(-n2c(SCC(=O)Nc3ccccc3-c3ccccc3)nnc2-c2cccnc2)cc1 | nt | 20.9 | nt | nt | nt | nt
CN1CC=C2C(C#N)=C(N)C(C#N)(C#N)C(CCc3ccccc3)C2C1 (stereo unspecified) | -7.2 | nt | -6.8 | -22.1 | 2.3 | nt
Cc1cccc(-c2cccc3c4c([nH]c23)[C@@H]2C[C@H](N(C)C(=S)Nc3ccc(C#N)cc3)[C@H]([C@H](C)O)CN2CC4)c1 | nt | 10.6 | nt | nt | nt | nt
CC(NC(=O)CCNS(=O)(=O)c1ccccc1)c1ccccc1 (stereo unspecified) | -0.6 | 4.6 | 3.2 | -2.9 | 0.8 | nt
COc1ccc2nc3ccccc3nc2c1N | 10.8 | 2.3 | -20.1 | 64.0* | 2.7 | 39.7*
CCN1CCN(c2c(Cl)cccc2NC(=O)c2ccc3c(c2)OCCO3)CC1 | -6.9 | 2.8 | 1.2 | 30.9* | 1.7 | >38
CN1CCN(C2=C(Cl)C(=O)N(CCc3ccccc3)C2=O)CC1 | 8.4 | 6.1 | -1.6 | 2.5 | -0.6 | nt

High-throughput results as filed in PubChem.
